Test results published in PubChem BioAssay (NCATS).
Where “and” joins values, the source holds several entries; their conditions need not be identical. Equal entries are not always repeated. Values without a mark were called inactive. Records with an inconclusive call do not appear. This is one part of the list. Where a call stands in place of a potency, no number is given. Calls of active or inactive are those of the source. Unless noted, calls come from the whole dose curve; as a rule, active = well fitted curve in the direction sought with a large enough effect; inconclusive = small, poorly fitted or top-dose-only effect, or another doubt; inactive = no such curve, though single readings can be large; an effect the other way counts as inactive or inconclusive.

Key:
[1] = biological target: Cytochrome P450 2C9 (Homo sapiens) (UniProt P11712); experiment: qHTS Assay for Inhibitors and Substrates of Cytochrome P450 2C9 (AID 883); note: nearly all actives have a fitted effect of over 60% in size; note: potency is the fitted concentration of half-maximal effect
Sequence of Cytochrome P450 2C9 (Homo sapiens) (P11712 whole entry, looked up): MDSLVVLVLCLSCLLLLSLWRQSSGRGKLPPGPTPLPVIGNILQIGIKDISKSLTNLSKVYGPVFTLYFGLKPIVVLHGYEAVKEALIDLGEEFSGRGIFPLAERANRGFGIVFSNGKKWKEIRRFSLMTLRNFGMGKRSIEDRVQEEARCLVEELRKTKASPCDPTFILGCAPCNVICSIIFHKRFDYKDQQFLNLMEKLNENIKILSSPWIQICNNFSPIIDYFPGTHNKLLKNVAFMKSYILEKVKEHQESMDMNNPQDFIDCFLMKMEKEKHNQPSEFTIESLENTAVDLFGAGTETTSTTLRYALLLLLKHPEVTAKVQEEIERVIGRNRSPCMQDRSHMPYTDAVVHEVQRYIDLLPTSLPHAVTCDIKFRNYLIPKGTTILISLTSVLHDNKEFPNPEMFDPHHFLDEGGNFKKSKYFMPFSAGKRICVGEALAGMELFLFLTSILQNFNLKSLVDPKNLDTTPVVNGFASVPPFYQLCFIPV
How it was run: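 Luminescent read-out of deoxyluciferin hydroxylation, normalized to 57uM sulphaphenazole (AC100). Reaction: 10nM enzyme, 100uM Luciferin-H (equal to KM), 25mM KPO4, 10 min compound preincubation, then 60 min with NADPH regeneration, both at 37C.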

[2] = qHTS Assay for Identification of Small Molecule Agonists for Hypoxia Response Element Signaling Pathway (AID 914; active = well fitted activation curve with a large enough effect in the signal ratio, with a control signal flat, not every such curve was filed as active; the % refers to the signal ratio); conditions: ME-180 (cervical carcinoma) HRE-bla reporter, beta-lactamase ratio, CoCl2, 17 h; activation: hits give high values
How it was run: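 HRE-bla ME-180 cells with beta-lactamase reporter under hypoxia response element, compounds with EC50 CoCl2 for 17 hours at 37 C. CCF4 substrate, 460nm/530nm emission ratio gave %Activity; AC50 from titration series.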

[3] = Confirmation and Secondary Assay for Modulators of Hemoglobin Beta Chain Splicing at IVS2 654 locus (AID 910);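 note: HeLa cells stably carrying EGFP split by mutant beta-globin IVS2-654 intron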
How it was run: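 Readout: per-well total peak green fluorescence (488 nm ex, 500–520 nm em) from objects 5–250 µm, reflecting correct splicing of an EGFP-654 reporter. Compounds were applied for 2 days at 37 °C to overnight-plated HeLa EGFP-654 cells; controls were DMSO and 500 nM IVS2-654 PNA.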

[4] = Confirmation and Secondary Assay for Modulators of Hemoglobin Beta Chain Splicing at IVS2 705 locus (AID 930);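 note: HeLa cells stably expressing the EGFP-705 splicing reporter; GFP fluorescence per well restored by corrected splicing of the IVS2-705 intron in EGFP; series mostly up to about 46 µM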
How it was run: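 HeLa cells stably carrying EGFP interrupted by mutant beta-globin intron 2 (IVS2-705) treated 2 days at 37C with compound; 500 nM antisense PNA as control. Correct splicing read as total peak GFP intensity per well by laser-scanning cytometry.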

[5] = biological target: Cytochrome P450 3A4 (Homo sapiens) (UniProt P08684); experiment: qHTS Assay for Activators of Cytochrome P450 3A4 (AID 885); note: nearly all actives have a fitted effect of over 65% in size
Sequence of Cytochrome P450 3A4 (Homo sapiens) (P08684 whole entry, looked up): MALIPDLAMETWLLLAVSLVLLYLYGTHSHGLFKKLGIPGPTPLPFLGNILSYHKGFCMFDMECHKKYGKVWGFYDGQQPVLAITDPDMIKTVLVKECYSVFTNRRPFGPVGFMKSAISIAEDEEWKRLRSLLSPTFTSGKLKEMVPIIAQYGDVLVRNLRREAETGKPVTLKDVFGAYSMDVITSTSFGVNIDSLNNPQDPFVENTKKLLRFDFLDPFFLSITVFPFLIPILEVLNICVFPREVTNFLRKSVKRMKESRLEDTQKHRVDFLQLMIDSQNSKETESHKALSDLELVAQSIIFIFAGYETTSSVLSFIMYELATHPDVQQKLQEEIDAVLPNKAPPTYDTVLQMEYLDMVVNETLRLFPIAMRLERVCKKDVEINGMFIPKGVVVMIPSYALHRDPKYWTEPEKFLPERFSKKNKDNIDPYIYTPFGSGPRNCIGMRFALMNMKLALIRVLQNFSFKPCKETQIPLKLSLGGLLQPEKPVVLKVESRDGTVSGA
How it was run: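 Human CYP3A4 (20 nM) with Luciferin-PPXE at 25 uM (its KM) in 200 mM KPO4; 10 min compound preincubation, then NADPH regeneration and 60 min reaction at RT. Luciferin read by luminescence; normalized to 57 uM ketoconazole full inhibition.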

[6] = biological target: Muscarinic acetylcholine receptor M1 (Rattus norvegicus) (UniProt P08482); experiment: qHTS Assay for Antagonists of Acetylcholine Muscarinic M1 Receptor: Kinetic Measurement of Intracellular Calcium Response (AID 943); note: series mostly up to about 35 µM; nearly all actives have a fitted effect of over 75% in size
Sequence of Muscarinic acetylcholine receptor M1 (Rattus norvegicus) (P08482 whole entry, looked up): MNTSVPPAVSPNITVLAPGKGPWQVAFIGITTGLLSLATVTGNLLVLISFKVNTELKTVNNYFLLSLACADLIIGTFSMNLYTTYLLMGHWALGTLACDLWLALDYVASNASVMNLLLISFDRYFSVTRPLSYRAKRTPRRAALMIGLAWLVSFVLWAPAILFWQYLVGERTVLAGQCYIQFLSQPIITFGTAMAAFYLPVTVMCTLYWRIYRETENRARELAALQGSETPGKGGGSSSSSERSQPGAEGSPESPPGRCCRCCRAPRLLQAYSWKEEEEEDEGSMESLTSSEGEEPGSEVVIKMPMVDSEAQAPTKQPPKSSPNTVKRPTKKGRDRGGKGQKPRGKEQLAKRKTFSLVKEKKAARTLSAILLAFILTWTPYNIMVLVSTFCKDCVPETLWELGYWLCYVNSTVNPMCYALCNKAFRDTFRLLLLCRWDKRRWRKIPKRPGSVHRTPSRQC
How it was run: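 CHO cells expressing rat M1 receptor, Fluo-4 loaded, preincubated 10 min with compound, then stimulated with EC80 carbachol (100 nM final). Kinetic calcium fluorescence over 4 min; response taken as peak over basal signal.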

[7] = biological target: Muscarinic acetylcholine receptor M1 (Rattus norvegicus) (UniProt P08482); experiment: qHTS Assay for Antagonists of Acetylcholine Muscarinic M1 Receptor: Measurement of IP-One Response (AID 944); note: nearly all actives have a fitted effect of over 75% in size
How it was run: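 CHO cells stably expressing rat M1, pretreated 10 min with compound, then stimulated 30 min with carbachol at EC80 (200 nM) in LiCl-containing buffer pH 7.4; IP1 accumulation read by HTRF competition (665/620 nm).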

[8] = biological target: Pyruvate kinase (Leishmania mexicana) (UniProt Q27686); experiment: qHTS Validation Assay for Activators of Leishmania Mexicana Pyruvate Kinase (AID 959); conditions: purified L. mexicana pyruvate kinase, enzyme activity
Sequence of Pyruvate kinase (Leishmania mexicana) (Q27686 2-499 E452W): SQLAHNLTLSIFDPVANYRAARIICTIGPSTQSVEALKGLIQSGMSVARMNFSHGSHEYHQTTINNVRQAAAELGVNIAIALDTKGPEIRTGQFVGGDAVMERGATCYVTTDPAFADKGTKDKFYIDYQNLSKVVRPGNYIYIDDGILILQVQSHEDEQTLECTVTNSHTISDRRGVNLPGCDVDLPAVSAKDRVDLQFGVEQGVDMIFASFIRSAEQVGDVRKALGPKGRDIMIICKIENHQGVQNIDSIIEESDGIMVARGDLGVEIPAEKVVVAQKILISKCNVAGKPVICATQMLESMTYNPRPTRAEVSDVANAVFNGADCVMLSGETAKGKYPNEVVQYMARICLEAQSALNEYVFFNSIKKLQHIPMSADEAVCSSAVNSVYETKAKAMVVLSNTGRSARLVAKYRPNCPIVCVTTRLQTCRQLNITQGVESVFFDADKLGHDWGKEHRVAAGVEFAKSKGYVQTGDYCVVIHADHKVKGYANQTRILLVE
How it was run: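 Eight-point qHTS titrations in triplicate, data normalized to DMSO neutral control. Reaction: 0.2 nM LmPYK E451W mutant, 0.5 mM PEP, 0.1 mM ADP, 7 mM MgCl2, pH 7.2, one hour at room temperature; luminescent ATP detection.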

[9] = biological target: Vitamin D3 receptor (Homo sapiens) (UniProt P11473); experiment: qHTS for Inhibitors of the vitamin D receptor (VDR): Hit Validation in Primary Screen (AID 602199); conditions: VDR-coactivator inhibition assay, qHTS confirmation; note: potency is the fitted concentration of half-maximal effect
Sequence of Vitamin D3 receptor (Homo sapiens) (P11473 whole entry, looked up, the tested form may be a part): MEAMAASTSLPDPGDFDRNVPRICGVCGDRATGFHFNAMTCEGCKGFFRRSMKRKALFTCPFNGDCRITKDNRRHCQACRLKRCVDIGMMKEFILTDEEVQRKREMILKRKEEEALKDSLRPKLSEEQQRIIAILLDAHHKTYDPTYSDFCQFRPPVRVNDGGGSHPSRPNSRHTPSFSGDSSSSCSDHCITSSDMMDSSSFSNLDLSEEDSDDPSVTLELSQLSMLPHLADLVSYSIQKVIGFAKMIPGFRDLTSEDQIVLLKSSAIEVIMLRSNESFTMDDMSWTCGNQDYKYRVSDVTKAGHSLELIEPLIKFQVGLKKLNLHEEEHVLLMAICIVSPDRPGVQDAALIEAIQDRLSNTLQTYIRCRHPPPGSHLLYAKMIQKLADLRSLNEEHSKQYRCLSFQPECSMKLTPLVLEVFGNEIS
How it was run: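 With 800 nM VDR and 5 uM LG19078 agonist present, compounds were incubated 2 h at ambient temperature with Alexa 647-labelled SRC2-3. Displacement was read as polarization at 620/688 nm.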

[10] = biological target: Vitamin D3 receptor (Homo sapiens) (UniProt P11473); experiment: qHTS for Inhibitors of the vitamin D receptor (VDR): Hit Validation using a Fluorescein Assay (AID 602200); conditions: VDR-coactivator binding, fluorescein fluorescence polarization; note: potency is the fitted concentration of half-maximal effect
How it was run: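 Compounds added to VDR ligand-binding domain (1.5 uM) with agonist LG19078 (5 uM) and 5 nM SRC2-3 fluorescein peptide, final concentrations. After 2 h at ambient temperature, polarization of fluorescein emission (Ex 495 nm/Em 520 nm) measured.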

[11] = biological target: Vitamin D3 receptor (Homo sapiens) (UniProt P11473); experiment: qHTS for Inhibitors of the vitamin D receptor (VDR): Hit Validation using a Beta-Lactamase Assay (AID 602202); note: potency is the fitted concentration of half-maximal effect
How it was run: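 Beta-lactamase reporter read-out (447 nm emission of cleaved FRET substrate, 2 h) after 18 h compound exposure of HEK293 cells carrying a VDR-GAL4 fusion and UAS reporter, stimulated with LG190178.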

[12] = biological target: Cytochrome P450 2D6 (Homo sapiens) (UniProt P10635); experiment: qHTS Assay for Inhibitors and Substrates of Cytochrome P450 2D6 (AID 891); note: potency is the fitted concentration of half-maximal effect; nearly all actives have a fitted effect of over 60% in size
Sequence of Cytochrome P450 2D6 (Homo sapiens) (P10635 whole entry, looked up): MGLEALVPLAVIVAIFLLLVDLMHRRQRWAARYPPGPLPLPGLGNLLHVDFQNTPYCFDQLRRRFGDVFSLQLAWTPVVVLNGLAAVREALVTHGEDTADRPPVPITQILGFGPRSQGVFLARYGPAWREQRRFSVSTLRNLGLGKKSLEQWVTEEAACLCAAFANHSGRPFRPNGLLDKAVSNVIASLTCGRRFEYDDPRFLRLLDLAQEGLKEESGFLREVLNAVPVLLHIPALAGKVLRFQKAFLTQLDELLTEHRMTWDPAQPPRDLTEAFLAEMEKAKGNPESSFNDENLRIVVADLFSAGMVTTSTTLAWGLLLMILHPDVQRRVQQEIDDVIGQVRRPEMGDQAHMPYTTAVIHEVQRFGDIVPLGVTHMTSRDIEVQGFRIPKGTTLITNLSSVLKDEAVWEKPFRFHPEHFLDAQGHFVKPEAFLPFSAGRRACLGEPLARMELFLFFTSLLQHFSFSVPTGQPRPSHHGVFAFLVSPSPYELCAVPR
How it was run: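 Human CYP2D6 (5 nM) with 30 uM Luciferin-ME EGE (at Km) in 100 mM KPO4, compound preincubated 10 min, then NADPH regeneration system for 60 min at room temperature. Luciferin read by luminescence; normalized to 1.43 uM quinidine.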

[13] = biological target: Cytochrome P450 2C19 (Homo sapiens) (UniProt P33261); experiment: qHTS Assay for Inhibitors and Substrates of Cytochrome P450 2C19 (AID 899); note: nearly all actives have a fitted effect of over 60% in size
Sequence of Cytochrome P450 2C19 (Homo sapiens) (P33261 whole entry, looked up): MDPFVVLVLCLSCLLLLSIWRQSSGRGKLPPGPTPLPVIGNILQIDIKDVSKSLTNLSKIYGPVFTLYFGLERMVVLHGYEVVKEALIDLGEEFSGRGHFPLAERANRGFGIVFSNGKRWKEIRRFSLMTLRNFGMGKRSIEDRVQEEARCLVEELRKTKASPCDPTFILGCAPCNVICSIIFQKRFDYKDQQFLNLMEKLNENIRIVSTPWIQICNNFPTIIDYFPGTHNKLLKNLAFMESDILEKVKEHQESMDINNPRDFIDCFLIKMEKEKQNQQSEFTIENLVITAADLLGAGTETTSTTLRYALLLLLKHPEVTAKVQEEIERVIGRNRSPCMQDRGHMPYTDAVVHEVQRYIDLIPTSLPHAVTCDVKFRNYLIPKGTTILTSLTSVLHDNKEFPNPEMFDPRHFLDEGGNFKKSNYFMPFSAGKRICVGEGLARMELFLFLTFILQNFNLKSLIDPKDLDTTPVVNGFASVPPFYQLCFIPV
How it was run: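 Luminescence readout of luciferin formed from 10uM Luciferin-H EGE (KM level) by 5 nM CYP2C19 in 50mM KPO4. 60 min NADPH-driven reaction at 37C after 10 min compound preincubation; data scaled to 57uM ketoconazole inhibition.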

[14] = biological target: Cytochrome P450 3A4 (Homo sapiens) (UniProt P08684); experiment: qHTS Assay for Inhibitors and Substrates of Cytochrome P450 3A4 (AID 884); note: nearly all actives have a fitted effect of over 50% in size; note: potency is the fitted concentration of half-maximal effect
How it was run: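 20 nM human CYP3A4 with 25 uM Luciferin-PPXE (at KM) in 200 mM KPO4, preincubated 10 min with compound; NADPH regeneration started a 60 min RT reaction. Luciferin detected by luminescence, normalized to 57 uM ketoconazole as full inhibition.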

[15] = biological target: DNA dC->dU-editing enzyme APOBEC-3G (Homo sapiens) (UniProt Q9HC16); experiment: qHTS for inhibitors of Vif-A3G interactions: Validation (AID 588379)
Sequence of DNA dC->dU-editing enzyme APOBEC-3G (Homo sapiens) (Q9HC16 whole entry, looked up): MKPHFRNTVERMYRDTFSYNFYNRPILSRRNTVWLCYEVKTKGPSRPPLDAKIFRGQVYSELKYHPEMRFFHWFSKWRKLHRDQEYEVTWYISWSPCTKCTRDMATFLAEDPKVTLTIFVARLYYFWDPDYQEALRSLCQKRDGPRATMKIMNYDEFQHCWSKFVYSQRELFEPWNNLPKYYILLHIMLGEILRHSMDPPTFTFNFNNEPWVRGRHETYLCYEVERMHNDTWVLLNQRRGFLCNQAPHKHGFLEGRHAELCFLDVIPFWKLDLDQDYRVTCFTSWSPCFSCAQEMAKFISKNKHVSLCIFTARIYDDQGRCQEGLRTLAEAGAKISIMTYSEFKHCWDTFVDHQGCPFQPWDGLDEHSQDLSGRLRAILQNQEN
How it was run: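 HeLa cells stably expressing Vif and A3G-eYFP, 700 cells/well, incubated overnight at 37 deg C, then exposed to compound overnight at 37 deg C. Inhibition of Vif-mediated degradation read as increased yellow fluorescence (Ex 488/Em 500-530) by laser-scanning cytometry.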

[16] = biological target: Luciferin 4-monooxygenase (Photinus pyralis) (UniProt P08659); experiment: Biochemical firefly luciferase enzyme assay for NPC (AID 624030);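 note: purified P. pyralis luciferase at 10 nM with luciferin and ATP substrate; series mostly up to about 59 µM; nearly all actives have a fitted effect of over 70% in size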
Sequence of Luciferin 4-monooxygenase (Photinus pyralis) (P08659 whole entry, looked up): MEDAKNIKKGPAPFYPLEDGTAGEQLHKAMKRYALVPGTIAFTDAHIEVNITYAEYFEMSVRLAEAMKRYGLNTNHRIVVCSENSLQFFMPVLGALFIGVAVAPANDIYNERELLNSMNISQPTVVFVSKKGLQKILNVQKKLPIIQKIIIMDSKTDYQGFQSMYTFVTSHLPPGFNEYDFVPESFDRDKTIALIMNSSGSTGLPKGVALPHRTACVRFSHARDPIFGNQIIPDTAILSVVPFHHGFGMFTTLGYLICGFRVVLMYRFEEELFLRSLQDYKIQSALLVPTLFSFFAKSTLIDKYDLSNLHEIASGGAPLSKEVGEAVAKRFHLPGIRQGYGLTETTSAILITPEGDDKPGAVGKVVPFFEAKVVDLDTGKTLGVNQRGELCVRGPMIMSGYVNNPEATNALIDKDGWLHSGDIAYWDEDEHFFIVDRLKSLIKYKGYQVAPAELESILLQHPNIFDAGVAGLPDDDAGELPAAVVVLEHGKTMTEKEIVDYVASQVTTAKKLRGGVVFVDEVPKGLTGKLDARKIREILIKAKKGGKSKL
How it was run: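 Direct inhibition of firefly luciferase enzyme (10 nM final, 50 mM Tris Acetate) assessed by luminescence within 5 minutes. Percent activity scaled between DMSO and PTC124 positive control, with concentration-effect curves classified by fit quality and response.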

[17] = biological target: Cytochrome P450 2C9 (Homo sapiens) (UniProt P11712); experiment: Cytochrome P450 family 2 subfamily C member 9 (CYP2C9) small molecule antagonists: luciferase biochemical (cell-free) qHTS assay (AID 1645842; active = well fitted curve in the direction sought with a large enough effect in the repeat runs; an effect the other way counts as inactive or inconclusive; note: potency is the fitted concentration of half-maximal effect; nearly all actives have a fitted effect of over 55% in size)
How it was run: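 Luminescence, after 20 min with luciferin detection reagent, reflected CYP2C9 turnover during a 1 h NADPH-driven reaction at 37C. Enzyme-substrate mix contained 0.4% bovine serum albumin and was preincubated with compound 10 min at room temperature.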

O=C(c1cc(C(F)(F)F)cc(C(F)(F)F)c1)N1CCC2(CC1)CCN(c1ncccn1)CC2
Potency [1]: inactive
activation [2]: 1.37%

Nc1ccn(C2OC(CO)C(O)C2O)c(=O)n1 (configuration not stated)
Potency [3]: inactive
outcome [4]: inactive

CC(=O)OCC1=C(C(=O)O)N2C(=O)[C@@H](NC(=O)CSc3ccncc3)[C@@H]2SC1
Potency [5]: inactive
Potency [6]: inactive
Potency [7]: inactive
Potency [8]: 15.8 µM (active)

CCOc1ccc(NC(=O)c2c(NC(=O)Cc3ccccc3)sc3c2CCC(C)C3)cc1 (configuration not stated)
Potency [9]: 5.62 µM (active)
Potency [10]: 8.91 µM (active)
Potency [11]: inactive

CCCN1C[C@H](CSC)C[C@H]2c3cccc4[nH]cc(c34)C[C@@H]21
Potency [1]: inactive
Potency [5]: inactive
Potency [12]: 0.0316 µM (active)
Potency [13]: inactive

Cc1ccccc1[C@@H](OCCN(C)C)c1ccccc1
Potency [1]: inactive
Potency [5]: inactive

O=c1[nH]cnc2c1ncn2C1OC(CO)C(O)C1O (configuration not stated)
Potency [14]: inactive
Potency [3]: inactive
outcome [4]: inactive
outcome [15]: inactive
outcome [16]: inactive

Cc1nnc(SCC(=O)NCc2ccccc2Cl)c2nn(-c3ccccc3)c(C)c12
Potency [17]: 3.01 µM (active)

O=C(O)[C@H]1CCCN(CCC=C(c2ccccc2)c2ccccc2)C1
Potency [1]: 7.94 µM (active)
Potency [6]: inactive
Potency [7]: inactive

C[N+]1(C)CCC[C@@H](OC(=O)C(O)(c2ccccc2)c2ccccc2)C1
Potency [13]: inactive

COc1ccccc1-c1cc(C(F)(F)F)nc(S(=O)(=O)CCCC(=O)Nc2ccc(F)cc2F)n1
Potency [9]: 4.47 µM (active)
Potency [10]: 8.91 µM (active)
Potency [11]: 18.4 µM (active)

CCN1CCC[C@@H]1CNC(=O)c1cc(S(N)(=O)=O)ccc1OC
Potency [1]: inactive
Potency [14]: inactive
Potency [13]: inactive

COC(=O)C1OC(=O)C2OC23[C@]2(C)C(O)CC4C(C)(C)C(OC(C)=O)CC(OC(C)=O)[C@@]4(C)C2CC[C@@]13C (some centres not stated)
Potency [14]: 251 nM (active) and 794 nM (active)
Potency [5]: inactive
Potency [3]: inactive
outcome [4]: inactive

CC(=O)O[C@@H](C)C[N+](C)(C)C
Potency [6]: inactive
Potency [7]: inactive
outcome [16]: inactive

CN(C)CCOC(c1ccccc1)c1ccccc1 (tested in a mixture with another compound)
Potency [3]: inactive
outcome [4]: inactive

CC(=O)Oc1c(C)c(C)c2c(c1C)CCC(C)(CCCC(C)CCCC(C)CCCC(C)C)O2 (configuration not stated)
Potency [14]: inactive
Potency [3]: inactive
outcome [4]: inactive
outcome [15]: inactive

Nc1ncnc2c1ncn2C1OC(CO)C(O)C1O (configuration not stated)
Potency [3]: inactive
outcome [4]: inactive

CC(=O)Oc1cc(OC(C)=O)c2c(c1)OC(c1ccc(OC(C)=O)c(OC(C)=O)c1)C(OC(C)=O)C2 (configuration not stated)
Potency [14]: 31.6 µM (active)
Potency [5]: inactive
Potency [3]: inactive
outcome [4]: inactive
